The values that follow come from PubChem BioAssay AID1259312 (Keith Lab, Institute of Cancer Science, University of …, 2017).

“And” between values parts separate entries of the source, which are not always exact repeats. Equal values may be shown once. The campaign covered roughly 4,500 compounds. About 200 (4.4%) were called active.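 The calls were made as follows: active = cell survival measured by absorbance rises more than 2.5-fold over infected cells without compound; inactive = the rest.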 The list comes from a sample in which actives are over-represented; it also holds similar structures and randomly drawn compounds. Some compounds were tested as several samples or in several runs, with calls that do not always agree.

A short description of the assay: survival after telomere uncapping, modulators, primary screen, cell-based (AID 1259312).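 Also: virus expresses mutant telomerase RNA that uncaps telomeres and kills cells; compound added 2 days after infection so exposure lasts 3 days.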 The following applies: HCT116 + Ad-hTR-mut, MTT, 5 d; at 10 µM, stronger effect = higher value.
On to `Cn1c(SCc2nc3ccc([N+](=O)[O-])cc3[nH]2)nc2ccccc21`, for which the fold change is -1.29 (inactive).
The result for `CCc1ccc(C2C(C#N)=C(N)OC3=C2C(=O)CCC3)s1` (stereo not given) reads 1.35 (inactive).
The same measure for `N#CC1=C(N)n2c(s/c(=C\c3ccc(Br)cc3)c2=O)=C(C#N)C1c1ccc(Br)cc1` (stereo not given): -1.13 (inactive); for `CC(C)c1ccc(C2[C@H]3CN(C)CC=C3C(C#N)=C(N)C2(C#N)C#N)cc1` (stereo not given in full): 2.14 (inactive); for `O=C1CN(C(=O)Cn2c(=O)oc3ccccc32)c2ccccc2N1`: -1.03 (inactive).
The same measure for `O=C(O)c1ccn[nH]1`: 3.42 (active).
As for `CN(C)c1nc(N)nc(CN(C)S(=O)(=O)c2ccccc2)n1`, the fold change was -1.09 (inactive).
The result for `S=C(Nc1ccccc1)N1CCOCC1` reads 3.11 (active).
With `CNCC1COCCO1` (stereo not given), the fold change was -2.02 (inactive).
The result for `S=c1[nH]nc(-c2cccs2)n1-c1ccccc1` reads -1.22 (inactive); that for `COC(=O)C1=C(C(=O)OC)SC2(S1)C(C(=O)OC)=C(C(=O)OC)SC1=C2c2cc(OC)ccc2NC1(C)C`, 1.52 (inactive).
The result for `O=C1NC(=S)N/C1=C\c1cc(Br)cc(Br)c1O` reads -1.6 (inactive); that for `Nc1nonc1C(=O)NCCNS(=O)(=O)c1ccccc1`, 3.28 (active).
Regarding `CCCc1cc(=O)oc2cc(O)cc(O)c12`, the fold change was 1.04 (inactive).
In the case of `O=C(O)/C=C/c1ccc(F)c(Br)c1`, the fold change is -1.15 (inactive).
The same measure for `Clc1ccc(-c2nc3sc(-c4ccc(Cl)cc4Cl)nc3s2)c(Cl)c1`: -2.46 (inactive).
The result for `CCC1CN2CCc3cc(OC)c(OC)cc3[C@@H]2C[C@@H]1C[C@H]1NCCc2cc(OC)c(OC)cc21` (stereo not given in full) reads -4.98 (inactive).
For `O=[N+]([O-])c1ccc(NCCO)c([N+](=O)[O-])c1`, the fold change was 1.74 (inactive).
The same measure for `Nc1cc2ccccc2cc1N`: -1.17 (inactive); for `S=C(NNC(=S)Nc1ccccc1)Nc1ccccc1`: 4.1 (active).
The result for `Nc1ccc(N2CCOCC2)c(Cl)c1` reads 4.13 (active); that for `Nc1nnc(SCc2cccc(CSc3nnc(N)s3)n2)s1`, 1.27 (inactive).
The same measure for `O=S(=O)(Nc1cc(Cl)cc(Cl)c1)c1ccc(Cl)cc1`: 4.93 (active); for `CCCCc1ccc(C2C3=C(CC(C)(C)CC3=O)OC3=C2C(=O)CC(C)(C)C3)s1`: -1.42 (inactive); for `O=C(Nc1ccc(Br)cc1Br)C(Cl)Cl`: -6.77 (inactive).
For `S=c1nc(-c2ccccc2Cl)[nH][nH]1`, the fold change was -1.2 (inactive).
The result for `Fc1ccc(-c2csc(N3CCN(CCCN4c5ccccc5Sc5ccc(C(F)(F)F)cc54)CC3)n2)cc1` reads 1.16 (inactive).
For `CCc1cc(C=C(Cl)Cl)oc(=O)c1C`, the fold change is -1.84 (inactive).
Take `N#CCS/C(SCC(=O)c1ccc(Br)cc1)=C(/C#N)C(=O)c1ccc(Br)cc1`: the fold change was 1.41 (inactive).
The same measure for `CSc1nc(SCC(=O)c2ccc3c(c2)OCO3)nc(N)c1C#N`: 1.54 (inactive); for `O=C(O)CCc1cn(CCC(=O)O)cn1`: 3 (active).
As for `Cc1ccc(C)c(-c2c(C#N)c(N)nc3c2CCCCC3)c1`, the fold change is -1.2 (inactive).
As to `CCCCn1c(COc2ccc(Cl)cc2)n[nH]c1=S`, the fold change was -1.76 (inactive).
The result for `CCN(CC)CC(=O)Nc1sc2c(c1C(N)=O)CCCC2` reads 1 (inactive); that for `c1ccc(CC2COC(C3=N[C@@H](Cc4ccccc4)CO3)=N2)cc1` (stereo not given in full), 1.27 (inactive).
The result for `O=S(=O)(NCC1CCCO1)c1ccc(Br)cc1` (stereo not given) reads 3.1 (active); that for `Cc1ccc(C2C(C#N)=C(N)OC3=C2C(=O)CC(C)(C)C3)s1` (stereo not given), -4.43 (inactive); that for `COc1ccc(N=Nc2c(N)n[nH]c2N)cc1`, “active”.
The result for `N#CC1Cc2cc([N+](=O)[O-])ccc2-c2cc(Cl)cc(Cl)c21` (stereo not given) reads -3.59 (inactive).
For `CC1(C)CCC[C@@]2(C)C1CCC1(C)OC(=O)CC12` (stereo not given in full), the fold change is -3.56 (inactive).
The same measure for `O=C(O)CCCc1c[nH]c2ccccc12`: 3.42 (active) and -1.18 (inactive); for `CCCCC(CC)C(=O)NC(C)(C)C` (stereo not given): 1.34 (inactive).
Take `COc1ccc2c(c1)-c1c(ssc1=S)C(C)(C)N2`: the fold change was 3.31 (active).
The result for `O=[N+]([O-])c1cc(Br)cc(C=NCCCCCCN=Cc2cc(Br)cc([N+](=O)[O-])c2O)c1O` reads “inactive”; that for `COc1ccc(OC)c(/C=C/c2[nH]c(=O)[nH]c(=O)c2[N+](=O)[O-])c1`, 1.29 (inactive); that for `N#CCS/C(SCC(=O)c1ccc2c(c1)OCO2)=C(/C#N)C(=O)c1ccc2c(c1)OCO2`, 2.84 (active).
On to `COc1cc(C(c2ccccc2)(c2ccccc2)c2ccccc2)cc2c1NC(C)(C)C=C2C`, for which the fold change was 2.23 (inactive).
The same measure for `CC(=O)OC[C@H]1O[C@@H](n2cc(C)c(=O)[nH]c2=O)C[C@@H]1OC(C)=O`: -1.48 (inactive).
`Cc1cc(C)c(CSc2nc(C)cc(=O)[nH]2)c(C)c1`: the fold change entry was “inactive”.
`N#CC1=C(N)OC2=C(C(=O)CCC2)C1c1cc(F)ccc1F` (stereo not given): the fold change is 2.83 (active).
For `CCOC(=O)CO/N=C(\C(=O)O)c1ccn[nH]1`, the fold change entry was “inactive”.
For the molecule `O=[N+]([O-])c1ccccc1Nc1ccccc1`, the fold change is 1.12 (inactive).
The result for `NCC12CC3CC(CC(C3)C1)C2` reads -1.38 (inactive); that for `O=c1[nH]snc1N1CCOCC1`, -1.16 (inactive).
The result for `O=[N+]([O-])c1ccc(Nc2ccc(O)cc2)c([N+](=O)[O-])c1` reads -1.07 (inactive); that for `O=C1/C(=C/c2ccc3c(c2)OCO3)CCc2ccccc21`, -2.22 (inactive); that for `O=[N+]([O-])c1cc(Br)cc(C=Nc2cc(Cl)cc(Cl)c2)c1O`, “inactive”.
In the case of `O=C1C(=Cc2c[nH]c3ccccc23)C(=O)c2ccccc21`, the fold change was -1.41 (inactive).
On to `CN1CCc2c(sc(N)c2C#N)C1`, for which the fold change was 1.58 (inactive).
In the case of `CS(=O)(=O)Nc1cccc(Cl)c1Cl`, the fold change is -1.31 (inactive).
The same measure for `Brc1ccc(-c2csc(Nc3ccccc3)n2)cc1`: -1.95 (inactive).
The result for `CC1CCCN(S(=O)(=O)c2ccc(Br)cc2)C1` (stereo not given) reads 1.44 (inactive); that for `CCCN=C(CC)c1c(C(F)(F)F)[nH]n(-c2nc3ccccc3s2)c1=O`, “inactive”; that for `O=[N+]([O-])c1ccc(NS(=O)(=O)c2ccccc2)c([N+](=O)[O-])c1`, 3.49 (active).
Take `Cc1ccc(C)n1-c1sc2c(c1C(=O)O)CCCC2`: the fold change is -1.1 (inactive).
The same measure for `O=C1CCC(=O)N1CCCCCCN1C(=O)CCC1=O`: -1.37 (inactive); for `Clc1ccccc1/C=C/c1nnc(-c2ccccc2Cl)o1`: -1.03 (inactive); for `Cc1c(Br)c([N+](=O)[O-])nn1CC(=O)O`: 1.12 (inactive).
The result for `O=[N+]([O-])c1ccccc1S(=O)(=O)n1cnc2ccccc21` reads 3.82 (active); that for `COCc1[nH]nc2c1C1(CCN(C)CC1)C(C#N)=C(N)O2`, -1.21 (inactive); that for `O=c1[nH]n2cc(-c3n[nH]c(-c4cnc5c(Br)c(=O)[nH]n5c4)c3[N+](=O)[O-])cnc2c1Br`, 3.53 (active).
The result for `O=[N+]([O-])c1ccc(N2CCCCC2)cc1N1CCOCC1` reads -1.29 (inactive); that for `CC(Sc1nnc(Cc2ccccc2)n1C1CCCCC1)c1nc(N)nc(N2CCCc3ccccc32)n1` (stereo not given), -1.7 (inactive).
For the molecule `CC(=O)c1c(C)nc(-c2cccs2)n1O`, the fold change was -1.92 (inactive).
`CC1CC[C@H](C(C)C)C(O)C1` (stereo not given in full): the fold change is -1.42 (inactive).
The result for `NC(CC(=O)O)C(=O)O` (stereo not given) reads 1.14 (inactive); that for `CC(=O)OC1CCC2(C)C(=CCC3C2CCC2(C)C3CC3OC32[C@H](C)OC(C)=O)C1` (stereo not given in full), 4.11 (active).
The result for `O=C(COc1ccc(Br)cc1)NCC1CCCO1` (stereo not given) reads -1.54 (inactive).
In the case of `COc1cc2c(cc1OC)C(C(=O)O)CC(=O)N2` (stereo not given), the fold change was -1.06 (inactive).
The result for `CCOC(=O)c1sc(N2N=C(C)/C(=C\c3ccc(C)o3)C2=O)nc1C` reads -1.12 (inactive); that for `O=S(=O)(c1ccccc1)N1CCN(C(c2ccccc2)c2ccccc2)CC1`, 3.51 (active); that for `O=C1NC(=S)S/C1=C/c1ccc(O)cc1`, 3.65 (active).
The same measure for `O=C1NC(=O)/C(=C/c2cc(Br)ccc2OCc2ccc(F)cc2)N1`: -1.15 (inactive); for `O=C1c2ccccc2C(O)(O)C1(O)C1(O)C(=O)c2ccccc2C1(O)O` (stereo not given): -1.12 (inactive).
Regarding `CCCCCCCCCCCC(=O)Nc1nccs1`, the fold change is -1.36 (inactive).
With `COCCNC(=O)C(=O)NCCC1=CCCCC1`, the fold change was 1.05 (inactive).
As for `Cc1cc2c(c(=O)o1)C(c1ccncc1)C(C#N)=C(N)O2` (stereo not given), the fold change is 3.96 (active).
The result for `N#CC1=C(N)C(C#N)(C#N)[C@@H](c2cccc(Br)c2)[C@@H]2CN(Cc3ccccc3)CC=C12` reads 1.73 (inactive); that for `c1ccc(CCn2c(CSc3nc4ccccc4o3)nc3ccccc32)cc1`, -1.06 (inactive).
The same measure for `c1ccc(-c2nc(SCc3ccon3)[nH]c2-c2ccccc2)cc1`: -1.7 (inactive).
With `COc1ccccc1OCCSc1nc2ccccc2o1`, the fold change was -1.24 (inactive).
The same measure for `CC1CCN(S(=O)(=O)c2ccc(Cl)cc2)CC1`: 1.93 (inactive).
The same measure for `Nc1nc(-c2ccc(Cl)c(Cl)c2)cs1`: 1.69 (inactive); for `O=c1oc(-c2cccs2)nc2cc([N+](=O)[O-])ccc12`: 1.07 (inactive).
The result for `CCOC(=O)C1CCN(C(C)=O)CC1` reads 3.8 (active); that for `NC(=O)c1c(NC(=O)C2COc3ccccc3O2)sc2c1CCCC2` (stereo not given), -1.9 (inactive).
Regarding `Cc1ccc2[nH]c3nc4ccccc4nc3c2c1`, the fold change is -1.34 (inactive).
The result for `Cc1cc(C)nc(SCCC(=O)O)n1` reads -2.76 (inactive); that for `CC(=O)C(C(C)=O)=C1OC(=O)c2ccccc21`, 1.3 (inactive).
On to `C=CCn1c(-c2ccc(OC)cc2)n[nH]c1=S`, for which the fold change was -2.14 (inactive).
The result for `O=[N+]([O-])c1ccc(OC2OC(CO)C(O)C(O)C2O)cc1` (stereo not given) reads 1.11 (inactive).
For the molecule `O=[N+]([O-])c1c(Sc2nnnn2C2CCCCC2)ncnc1Sc1nnnn1C1CCCCC1`, the fold change is 1.21 (inactive).
The same measure for `O=C1CC(c2cc3c(cc2Br)OCO3)c2ccc3ccccc3c2N1` (stereo not given): 1.01 (inactive).
The result for `O=c1[nH]n2cc(-c3[nH]ncc3[N+](=O)[O-])cnc2c1[N+](=O)[O-]` reads 4.1 (active); that for `NCCCNc1ccc([N+](=O)[O-])cc1Cl`, 1.09 (inactive).
For `CCCN(CCC)C(=O)C(=O)N(CCC)CCC`, the fold change was -1.09 (inactive).
The result for `Cc1ccc(-c2nn(CN3CCC(c4ccccc4)C3)c(=S)n2-c2ccccc2)cc1` (stereo not given) reads -1.2 (inactive); that for `CN1CCN(Cc2cc([N+](=O)[O-])c(O)c3ncccc23)CC1`, 2.98 (active); that for `COc1nc(-c2ccccc2)cc(-c2ccccc2)c1C#N`, 1.46 (inactive).
The result for `CCCOC(=O)C1=C(C)NC2=C(C(=O)CC(C)(C)C2)C1c1ccc(C)o1` (stereo not given) reads -1.43 (inactive).
